Sm TGR block = S. mansoni TGR enzyme inhibition; Q962Y6; purified TGR, DTNB reduction, TNB absorbance 405 nm; Potency, µM (doses to about 114 µM), for the others: at the highest dose activity change, negative = inhibition, usual class: inhibitors; 3% of 360,000 active; also: nearly all actives have a fitted effect of over 60% in size
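TGR 20 nM + NADPH 100 uM (dispensed conc.), cpd preinc 15 min RT; start with NADPH (500 uM addition) then DTNB (15 mM addition). Kinetic TNB absorbance, 405 nm filter. Four-parameter Hill fit across titration.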
AMA1-RON2 inh = inhibitors of Plasmodium falciparum AMA1-RON2 interaction; AlphaScreen AMA1-biotinylated RON2 peptide binding; Potency, µM (series often up to 58.2 µM), for the others: top-dose activity change, negative = inhibition, actives largely listed as inhibitors; 0.2% of 360,000 active;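 also: 0% = vehicle wells and -100% = peptide control; nearly all actives have a fitted effect of over 45% in size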
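AMA1 (3D7) with his tag at 25 nM final met compounds first, then biotinylated RON2 peptide at 25 nM; detection used donor plus acceptor beads, 10 µg/mL apiece, read by AlphaScreen after 30 min at room temperature.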
AmpC detergent = AmpC beta-lactamase inhibition with detergent present; P00811; AmpC hydrolysis of nitrocefin, absorbance 480 nm, 0.01% Triton; Potency, µM (top dose mostly 114 µM), for the others: top-dose activity change, negative = inhibition, hits mostly inhibitors; 0.041% of 370,000 active;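 also: 0% = no-compound wells and -100% = no-enzyme wells; nearly all actives have a fitted effect of over 25% in size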
Target sequence (P00811 whole entry, looked up): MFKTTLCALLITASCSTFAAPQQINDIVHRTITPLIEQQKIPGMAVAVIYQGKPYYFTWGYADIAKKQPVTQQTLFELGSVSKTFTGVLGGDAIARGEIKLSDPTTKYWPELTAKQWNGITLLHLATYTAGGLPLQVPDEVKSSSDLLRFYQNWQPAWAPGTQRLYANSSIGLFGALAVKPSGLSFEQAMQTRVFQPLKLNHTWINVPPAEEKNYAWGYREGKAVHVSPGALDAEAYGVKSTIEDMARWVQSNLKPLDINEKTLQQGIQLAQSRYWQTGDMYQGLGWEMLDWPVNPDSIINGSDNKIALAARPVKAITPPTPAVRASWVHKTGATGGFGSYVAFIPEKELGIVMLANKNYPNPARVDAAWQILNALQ
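20 mM phosphate pH 7.0 + 0.01% (detergent screen) or 0.0001% Triton X-100; 5.3 nM AmpC reagent; cpd preinc 15 min RT; nitrocefin (800 uM stock) to start; A480 q20 s × 4 min; Activity was normalised to no-enzyme and no-compound control wells.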
AmpC no deterg = AmpC beta-lactamase inhibition without detergent; P00811; AmpC nitrocefin hydrolysis, absorbance 480 nm, 0.0001% Triton; Potency, µM (top dose mostly 57.1 µM), for inactives: top-dose activity change, negative = inhibition, actives largely listed as inhibitors; 0.52% of 330,000 active;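 also: plate controls were no compound for no effect and no enzyme for full effect; nearly all actives have a fitted effect of over 20% in size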
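20 mM phosphate pH 7.0 + 0.01% (detergent screen) or 0.0001% Triton X-100; 5.3 nM AmpC reagent; cpd preinc 15 min RT; nitrocefin (800 uM stock) to start; A480 q20 s × 4 min; Activity was normalised to no-enzyme and no-compound control wells.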
RE007 growth inh = less growth of the S. pombe RE007 Vpr strain. S. pombe RE007 Vpr strain, BacTiter-Glo ATP luminescence, 24 h. Potency, µM (doses to about 92.2 µM), for inactives: at the highest dose activity change, negative = less growth, actives largely listed as inhibitors. 0.21% of 360,000 active; active = well fitted falling curve with a large enough effect; inconclusive = small, poorly fitted or top-dose-only effect; inactive = no such curve, though single readings can be large or run the other way; also: nearly all actives have a fitted effect of over 50% in size
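Fission yeast strain RE007, carrying one chromosomally integrated HIV-1 vpr copy, was seeded at OD 0.01 in PMG+AL medium with 23 nL pinned compound. After 24 h at 30 °C and 99% humidity, viability was read by BacTiter-Glo luminescence.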
Active calls of the source: *; ? = inconclusive; . = not tested or not shown; [ ] = dose if it differs, or a comment. A selection: hits, their analogues and other compounds. The true share with any hit is near 3.2%. Unless noted, calls follow the shape of the dose curve; as a rule, active = well fitted curve in the direction sought with a large enough effect; inconclusive = small, poorly fitted or top-dose-only effect, or another doubt; inactive = no such curve, though single readings can be large; an effect the other way counts as inactive or inconclusive. Unless noted, % is scaled to controls: 0 for no effect and ±100 for the full control effect; potency is read from the fitted curve at half-maximal effect.

SMILES | Sm TGR block | AMA1-RON2 inh | AmpC detergent | AmpC no deterg | RE007 growth inh
CCN1C(=O)[C@H]2[C@@H](c3ccc(-c4ccc(OC)cc4)c(OC)c3)N[C@@](Cc3ccccc3)(C(=O)OC)[C@H]2C1=O | . | -2% | . | 29% | 8%
CN(c1ccccc1)S(=O)(=O)c1cccc(C(=O)NCCc2ccc(O)c(O)c2)c1 | 16µM* | -3% | 3% | -39% | 5%
CCCCNC(=O)CSc1nc2nc(C)c(Cc3ccccc3C)c(C)n2n1 | 8% | . | -1% | . | .
CC(C)(C)NS(=O)(=O)c1ccc(CCC(=O)NCc2ccco2)cc1 | 35µM* | 1% | ? | -1% | 17%
Cc1c(NN=C(C#N)C#N)c(=O)n(-c2ccccc2)n1C | 22µM* | 47% | 2% | 4% | -1%
Cc1onc(-c2ccccc2Cl)c1C(N)=O | 0% | -2% | -8% | -14% | 6%
O=C(/C=C/c1cn(-c2ccccc2)nc1-c1ccccc1)Nc1ccc(C(=O)O)cc1 | 2% | 9% | 0% | -33% | 17%
Cc1cccc(C)c1N1C(=O)CC(Sc2ccccc2N)C1=O (stereo unspecified) | . | 0% | . | . | -11%
C=CCc1cc(C=C2C(=O)N(C)C(=O)N(C)C2=O)cc(OCC)c1OCc1ccccc1 | 32µM* | -3%[2.32 µM] | -2% | -15% | -9%
Cc1ccc2cc(CN(CCN3CCOCC3)Cc3nnnn3Cc3ccco3)c(=O)[nH]c2c1C | 35µM* | 6% | -11% | 3% | 19%
Oc1ccc2ccccc2c1CNc1ccccn1 | 2.2µM* | -4% | -4% | -37% | -24%
CC(C)c1nnc(NC(=O)c2nc(S(=O)(=O)Cc3ccc(F)cc3)ncc2Cl)s1 | 25µM* | 62% | -1% | -39% | 0%
CN(C)c1ccc(C=C(C#N)C#N)cc1 | -10% | -10%[2.32 µM] | -6% | -12% | 4%
COc1cc(C2c3sc(=O)[nH]c3SC3C(=O)N(c4ccc(Br)cc4)C(=O)C32)ccc1O (stereo unspecified) | -33% | 51% | 1% | 10µM* | 12%
Cc1cccc(NCc2ccc(O)c3ncccc23)c1C | 0.11µM* | -82% | 3% | -14% | 5%
CN(Cc1ccccc1)C(=O)c1ncn(C)c1C(=O)N(C)Cc1ccccc1 | 20µM* | -8% | 1% | 2% | -12%
CCCn1c(SCC(=O)c2ccc3c(c2)NC(=O)CO3)nc2ccccc21 | 40µM* | 30% | -1% | -34% | -2%
CN(C)S(=O)(=O)c1cccc(NC(=O)COC(=O)c2cccc(S(=O)(=O)N3CCc4ccccc4C3)c2)c1 | -21% | 8% | -10% | -22% | -16%
O=C(C1=C[C@@H](c2ccccc2)C[C@@H](OCc2ccc(CO)cc2)O1)N1CCN(Cc2ccc3c(c2)OCO3)CC1 | -9% | -27% | -1% | 106% | 7%
COCCCNC(=O)CC1Oc2ccccc2NC1=O (stereo unspecified) | 0% | 20% | ? | 10µM* | -9%
COc1ccc(/C(C)=N/Nc2ccccc2Cl)c(O)c1 | 14µM* | 11% | 5% | -21% | 39%
CC1CCCCC1NS(=O)(=O)c1ccc(S(=O)(=O)N2CCN(CCC#N)CC2)cc1 (stereo unspecified) | 19% | 18% | ? | 45µM* | -14%
Cc1nc(C)c(C(=O)C2=C(O)C(=O)N(CCN(C)C)C2c2ccco2)s1 (stereo unspecified) | -19% | -6% | -4% | -2% | 6%
COc1ccc2c(Sc3ccccc3)c(C(=O)NCC(C)c3ccccc3)[nH]c2c1 (stereo unspecified) | -10% | . | -3% | . | .
CC(C)N=C1NN=C(c2cccs2)C(CC(=O)O)S1 (stereo unspecified) | 16µM* | 54% | -4% | -32% | -6%
SMILES | Sm TGR block | AMA1-RON2 inh | AmpC detergent | AmpC no deterg | RE007 growth inh
O=C(Nc1nc2ccccc2s1)C1CCN(S(=O)(=O)c2cc([N+](=O)[O-])ccc2Cl)CC1 | ? | -24% | 8% | 7.9µM* | -10%
Cn1c(=O)[nH]c(=O)c2c1nc(N1CCNCC1)n2Cc1ccccc1 | ? | 11% | -2% | -5% | -8%
CC1(C(=O)NC2CCCCC2)CCC(=O)N1Cc1cccnc1 (stereo unspecified) | -6% | -1% | ? | -4% | 2%
CC(C(=O)Nc1ccc(F)c(Cl)c1)N1Cc2ccccc2C1=O (stereo unspecified) | 3% | . | 16% | . | .
Cc1ccc(/C=C/C(=O)N2CCN(c3ncccn3)CC2)o1 | 3.2µM* | -5% | -1% | -1% | -2%
CCOC(=O)c1cc2c(=O)n3ccccc3nc2n(Cc2ccco2)c1=NC(=O)c1ccccc1OC | 5.6µM* | -3% | 6% | -17% | 1%
O=c1c2c3nc4ccccc4nc3n(/N=C/c3ccco3)c2ncn1CCC1=CCCCC1 | 13µM* | -9% | 0% | -39% | -16%
Cc1cc2c(s1)c(C=O)c(C(=O)NCc1ccccc1F)n2C | -5% | . | -6% | -8% | .
Cc1ccc(S(=O)(=O)Cc2ccc(C(=O)NCc3ccc4c(c3)OCO4)o2)cc1 | 25µM* | -9% | 5% | -12% | 0%
CC(=O)Nc1nonc1-c1nnc(SCC(=O)Nc2ccc(C)cc2C)n1C | -2% | . | 6% | . | .
COc1ccc(-c2nc(SCC(=O)NCc3nc4ccccc4n3C)n3[nH]c(=O)cc3n2)cc1 | 6% | . | 3% | . | .
COc1cc(OC)cc(C(=O)OCC(=O)NCc2ccco2)c1 | ? | 6% | 5% | 8% | 5%
CCOC(=O)c1ccc(-n2c(CN3CCN(CCO)CC3)nc3ccc([N+](=O)[O-])cc3c2=O)cc1 | 35µM* | 5% | -8% | -2% | 8%
C=CCN1C(=O)/C(=C/c2ccc(-c3ccc(F)cc3)o2)SC1=S | 25µM* | 3% | 0% | -60% | 4%[18.4 µM]
Fc1ccc(C2Nc3cccc4cccc(c34)N2)cc1 | 18µM* | -12% | -2% | -24% | 7%
Cc1ccc(NC(=O)CCc2c(C)nc3cc(-c4ccccc4)nn3c2C)cc1F | -8% | . | 15% | . | .
COCCNC(=O)c1ccc(CS(=O)(=O)c2ccc(C)cc2)o1 | 35µM* | 1% | -5% | 0% | -11%
Cc1ccc(O)c(CNc2ccccn2)c1 | 2% | -15% | ? | -29% | 7%
COc1ccccc1NC(=O)Cn1ncc2c1-c1ccccc1OC2 | 1% | 0% | -14% | 6.3µM* | 2%
COc1ccc(C2C(C(=O)Nc3cccnc3)=C(C)Nc3nc(-c4ccco4)nn32)cc1 (stereo unspecified) | 50µM* | -14% | -14% | -9% | 13%
Cc1ccc(CN2COc3ccc4c(C)cc(=O)oc4c3C2)cc1 | 6% | . | 3% | . | .
CCN(CC)C(C(=O)NC1CCCCC1)c1ccc(C)cc1 (stereo unspecified) | -2% | -10% | 1% | -5% | -18%

Screening results as filed in PubChem.
